# The supplement of paper PMC13380429
# Key:
# [1] = system: Vero E6 infected with SARS-CoV-2; assay: morphology score (similarity to uninfected cells); higher = more like uninfected cells; conditions: 24 h
# [2] = system: Vero E6 infected with SARS-CoV-2; assay: SARS-CoV-2 infection rate relative to infected DMSO; higher = more infection, active = 60 or less; conditions: 24 h
Structure (SMILES),morphology score [1],SARS-CoV-2 infection rate [2]
Oc1ccc(OC2CCCCO2)cc1 (stereo unspecified) [deoxyarbutin] (10 µM),0.198,97% (inactive)
CC(C)SC(=N)N [S-isopropylisothiourea] (10 µM),0.0211,105% (inactive)
CO/N=C(\C(=O)N[C@@H]1C(=O)N2C(C(=O)[O-])=C(C[N+]3(C)CCCC3)CS[C@H]12)c1csc(N)n1 [cefepime] (10 µM),0.0622,114% (inactive)
CCn1ccnc1CC1COc2ccccc2O1 (stereo unspecified) [imiloxan] (10 µM),-0.00924,99% (inactive)
Cc1cc(C(C#N)c2ccc(Cl)cc2)c(Cl)cc1NC(=O)c1cc(I)cc(I)c1O (stereo unspecified) [closantel] (10 µM),0.257,91.5% (inactive)
Cc1cc(NC(=O)Nc2ccc(F)c(F)c2)n(-c2ccccc2)n1 (10 µM),0.105,102% (inactive)
CCN(CC)CCOc1ccc(C(O)(Cc2ccc(Cl)cc2)c2ccc(C)cc2)cc1 (stereo unspecified) [Triparanol] (0.833333 µM),0.0848,77.5% (inactive)
CC(C)OC(=O)OCOP(=O)(CO[C@H](C)Cn1cnc2c(N)ncnc21)OCOC(=O)OC(C)C [tenofovir-disoproxil] (10 µM),-0.00661,116% (inactive)
O=C(O)C1(C(=O)O)CCC1.[NH2-].[NH2-].[Pt+2] [carboplatin] (10 µM),-0.0106,102% (inactive)
Cn1ncc2c(N3CCOCC3)nc(-c3cccc(O)c3)nc21 (10 µM),-0.103,114% (inactive)
COc1ccccc1OC(=O)c1ccccc1OC(C)=O [guacetisal] (10 µM),0.0562,101% (inactive)
N[C@]1(C(=O)O)CC[C@@H](C(=O)O)C1 (10 µM),0.188,82% (inactive)
CC(=O)[C@@]1(O)CC[C@H]2[C@@H]3C=C(Cl)C4=CC(=O)[C@@H]5C[C@@H]5[C@]4(C)[C@H]3CC[C@@]21C (10 µM),0.204,109% (inactive)
COc1cc2nc(N3CCN(C(=O)c4ccco4)CC3)nc(N)c2cc1OC [prazosin] (10 µM),-0.0585,107% (inactive)
CC(C)C[C@@H](C=O)NC(=O)[C@H](CC(C)C)NC(=O)[C@H](CC(C)C)NC(=O)OCc1ccccc1 (10 µM),0.514,66% (inactive)
CCOc1c(N2CCOCC2)cnn(C)c1=O [emorfazone] (10 µM),0.185,100% (inactive)
Cc1ncc(CO)c(CO)c1O [pyridoxine] (10 µM),0.0823,108% (inactive)
CC(C)(C)CC(C)(C)c1ccc(O)c(Cc2ccc(Cl)cc2Cl)c1 [clofoctol] (10 µM),0.121,94% (inactive)
COCCc1ccc(OCC(O)CNC(C)C)cc1 (stereo unspecified) [metoprolol] (10 µM),0.0844,101% (inactive)
CC(C)(C)CC(C)(C)c1ccc(OCCOCC[N+](C)(C)Cc2ccccc2)cc1 [benzethonium] (10 µM),-0.104,108% (inactive)
O=C(NCCN1CCOCC1)c1ccc(Cl)cc1 [moclobemide] (10 µM),0.182,103% (inactive)
COc1cc(C)nc(-n2nc(C)cc2OC)n1 [epirizole] (10 µM),0.0529,111% (inactive)
O=C(Nc1ncc(SCCN2CCCC2)s1)[C@]1(c2ccc(S(=O)(=O)C3CC3)cc2)C[C@H]1C1CCCCC1 (10 µM),0.767,17% (active)
O=C(NCC1CCOCC1)c1cnc(Nc2ccc(Cl)cc2Cl)nc1C(F)(F)F (10 µM),0.326,96% (inactive)
O=C1c2cccc3c2[C@H](CCC3)CN1[C@@H]1CN2CCC1CC2 [palonosetron] (10 µM),0.324,91.5% (inactive)
CC(C)(C)NCC(O)c1cc(Cl)c(N)c(C(F)(F)F)c1 (stereo unspecified) [mabuterol] (10 µM),-0.0501,107% (inactive)
COc1cc(C(=S)N2CCOCC2)ccc1O [vanitiolide] (10 µM),0.152,102% (inactive)
C[C@@H]1CC[C@@]2(NC1)O[C@H]1C[C@H]3[C@@H]4CC=C5C[C@@H](O[C@@H]6O[C@H](CO)[C@@H](O[C@@H]7O[C@@H](C)[C@H](O)[C@@H](O)[C@H]7O)[C@H](O)[C@H]6O[C@@H]6O[C@@H](C)[C@H](O)[C@@H](O)[C@H]6O)CC[C@]5(C)[C@H]4CC[C@]3(C)[C@H]1[C@@H]2C [solamargine] (0.833333 µM),0.117,102% (inactive)
